Publication PMC4336329 (PLoS ONE, 2015)
Among all 310,000 compounds or so, about 14,000 (4.5%) showed an effect of 50% or more. Effects have a minus sign here. Shown is part of a subset that was picked to be rich in strong results.

Each compound was assayed against human ether-à-go-go-related gene (hERG) potassium channel (human, UniProt Q12809) (assay: primary screen, population patch clamp on CHO cells stably expressing hERG; higher = less effect of the substance).
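Further: peak tail current of the secondary pulse compared with the same well before compound.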

Sequence of human ether-à-go-go-related gene (hERG) potassium channel (Q12809 whole entry, looked up): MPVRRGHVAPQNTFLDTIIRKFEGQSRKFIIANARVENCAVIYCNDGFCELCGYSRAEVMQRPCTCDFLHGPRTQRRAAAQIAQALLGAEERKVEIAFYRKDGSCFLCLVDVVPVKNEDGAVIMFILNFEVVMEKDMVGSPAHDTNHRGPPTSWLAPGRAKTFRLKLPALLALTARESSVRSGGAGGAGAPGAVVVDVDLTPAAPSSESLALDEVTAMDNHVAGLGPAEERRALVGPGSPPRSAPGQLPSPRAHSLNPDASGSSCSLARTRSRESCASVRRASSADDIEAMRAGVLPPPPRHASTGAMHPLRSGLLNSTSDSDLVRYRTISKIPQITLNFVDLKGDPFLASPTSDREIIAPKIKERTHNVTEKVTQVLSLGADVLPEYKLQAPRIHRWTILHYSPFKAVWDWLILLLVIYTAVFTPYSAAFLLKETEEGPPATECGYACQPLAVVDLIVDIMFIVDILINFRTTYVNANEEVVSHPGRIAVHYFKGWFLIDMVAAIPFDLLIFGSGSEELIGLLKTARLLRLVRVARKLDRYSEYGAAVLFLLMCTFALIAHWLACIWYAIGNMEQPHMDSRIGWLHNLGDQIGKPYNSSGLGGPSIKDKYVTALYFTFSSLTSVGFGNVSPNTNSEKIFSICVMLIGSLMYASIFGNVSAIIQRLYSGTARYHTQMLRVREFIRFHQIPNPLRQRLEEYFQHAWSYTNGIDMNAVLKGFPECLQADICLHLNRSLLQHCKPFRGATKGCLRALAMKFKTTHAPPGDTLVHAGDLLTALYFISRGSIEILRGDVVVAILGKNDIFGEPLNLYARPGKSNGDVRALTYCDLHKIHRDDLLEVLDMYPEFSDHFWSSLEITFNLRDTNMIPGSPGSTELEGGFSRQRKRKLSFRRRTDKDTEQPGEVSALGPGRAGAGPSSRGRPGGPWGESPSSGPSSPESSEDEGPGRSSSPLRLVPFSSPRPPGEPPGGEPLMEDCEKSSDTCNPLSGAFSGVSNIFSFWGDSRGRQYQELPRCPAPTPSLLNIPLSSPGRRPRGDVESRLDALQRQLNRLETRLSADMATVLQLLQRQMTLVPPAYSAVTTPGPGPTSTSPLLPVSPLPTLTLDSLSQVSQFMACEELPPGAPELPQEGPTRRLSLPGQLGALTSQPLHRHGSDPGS

Point of comparison: `CC1(C)SC2c3ccccc3C(=O)N2[C@@H]1C(=O)NC1CC1` (stereo partly drawn), “hERG current change (%, negative = inhibition) at 10uM” value 9.97%. Against it:
- O=C1Cc2cc(S(=O)(=O)NCc3ccccc3Cl)cc3c2N1CCC3 — lower, 6.14%
- Cc1ccc(/C=C2\SC(=S)N(c3cccnc3)C2=O)o1 — lower, 6.67%
- CCOC(=O)c1ccc(NC(=O)c2nc[nH]c2C(=O)N2CCc3ccccc3C2)cc1 — lower, 0.122%
- CC(C)CNc1nc(N)c([N+](=O)[O-])c(N2CCCCCC2)n1 — lower, -0.987%
- Cc1nc([N+](=O)[O-])cn1CC(=O)c1ccc(F)cc1 — higher, 10.5%
- CCNc1nc(SCC(=O)Nc2ccc(Cl)c(Cl)c2)nc(N(C)C)n1 — higher, 14.8%
- CCN(C(=O)COC(=O)c1[nH]c(C)c(C(C)=O)c1C)C1CCS(=O)(=O)C1 (stereo not drawn) — lower, -8.32%
- CCOc1ccc(-c2cc(C(=O)N/N=C/c3ccc(O)cc3)c3ccccc3n2)cc1 — lower, 4.93%
- Cc1c(C(=O)N/N=C/c2ccccn2)nnn1-c1nonc1N — lower, -15.6%
- Cc1cccc2sc(NC(=O)C3CCN(C(=O)c4ccco4)CC3)nc12 — lower, -71.6%
- Cc1nnc(NC(=O)C2CCN(C(=O)c3ccco3)CC2)s1 — higher, 13.4%
- O=C(Nc1nc2ccccc2s1)C1CCN(C(=O)c2ccco2)CC1 — lower, -41.9%
- Cc1cc(C)c2nc(N3CCC(C(=O)N4CCN(C(=O)c5ccco5)CC4)CC3)sc2c1 — lower, -77.1%
- Cc1cc(C)c2nc(N3CCN(C(=O)c4ccco4)CC3)sc2c1 — lower, -28.5%
- Cc1cc2nc(N3CCN(C(=O)c4ccco4)CC3)sc2cc1C — lower, 0.152%
- C=CCOC(=O)C1=C(C)NC(C)=C(C(=O)OCC=C)C1c1ccc(C)o1 — lower, -27.4%
- O=C(Cc1ccccc1)NCC(=O)N1CCCCCC1 — lower, 9.71%
- CN(C/N=C(\N)N[N+](=O)[O-])S(=O)(=O)c1ccccc1 — higher, 19.4%
- COC(=O)C1=CO[C@@H](O[C@@H]2O[C@H](CO)[C@@H](O)[C@H](O)[C@H]2O)[C@H]2[C@@H]1C(=O)C[C@@H]2C — higher, 23.3%
- COC(=O)c1ccc(CSc2nc3sc(C)c(C)c3c(=O)[nH]2)cc1 — lower, 0.764%
- Nc1c(C(=O)c2ccccc2)sc2nsc(SCCN3CCOCC3)c12 — higher, 18.1%
- CCOc1ccc(CN2CCN(Cc3c(C)nn(CC)c3C)CC2CCO)cc1 (stereo not drawn) — lower, -45%
- CCn1ncc(CN2CCN(Cc3cccc(OC)c3)C(CCO)C2)c1C (stereo not drawn) — lower, 7.07%
- CCn1cc(CN2CCN(Cc3cccc(OC)c3)C(CCO)C2)c(C)n1 (stereo not drawn) — lower, -14.4%
- CCOc1ccc(CN2CCN(Cc3cnn(CC)c3C)CC2CCO)cc1 (stereo not drawn) — lower, -67.8%
- CCn1cc(CN2CCN(Cc3ccc(OC)c(C)c3C)C(CCO)C2)c(C)n1 (stereo not drawn) — lower, -23.1%
- CCOc1ccc(CN2CCN(Cc3cn(CC)nc3C)CC2CCO)cc1 (stereo not drawn) — lower, -62%
- CC1CCCC(C)N1C(=O)C1CC(c2ccc(F)cc2)=NO1 (stereo not drawn) — lower, -7.79%
- O=C(N/N=C/c1ccncc1)c1cc(-c2ccc(Br)s2)[nH]n1 — lower, -12.4%
- Cc1ccc(S(=O)(=O)NCCSCc2ccco2)cc1 — lower, -4.42%
- Cc1ccc2c(c1)N(C(=O)CCC(=O)NCc1ccccn1)CC(C)O2 (stereo not drawn) — lower, -7.23%
- COc1ccc(C)cc1N(CC(=O)O)S(=O)(=O)c1ccc(C)cc1 — higher, 17.1%
- CCN(CC)CCCn1c2c(c(SCC(=O)Nc3cc(C)on3)nc1=O)CCC2 — lower, -2.43%
- CN(C)CCn1c2c(c(SCC(=O)Nc3cccc4ccccc34)nc1=O)CCCC2 — lower, -40.4%
- CCN(CC)CCCn1c2c(c(SCC(=O)Nc3cccc4ccccc34)nc1=O)CCC2 — lower, -56.6%
- CN(C)CCn1c2c(c(SCC(=O)N3CCc4ccccc43)nc1=O)CCCC2 — lower, -44.7%
- CN(C)CCCn1c2c(c(SCC(=O)Nc3cccc4ccccc34)nc1=O)CCCC2 — lower, -45.6%
- CCN(CC)CCCn1c2c(c(SCC(=O)Nc3cccc(C)c3C)nc1=O)CCC2 — lower, -55.3%
- CN(C)CCCn1c2c(c(SCC(=O)Nc3cccc4ccccc34)nc1=O)CCC2 — lower, -38.4%
- CCN(CC)CCn1c2c(c(SCC(=O)Nc3cccc4ccccc34)nc1=O)CCCC2 — lower, -63.8%
- Cc1cccc(NC(=O)CSc2nc(=O)n(CCN3CCOCC3)c3c2CCCC3)c1C — lower, -23.6%
- CN(C)CCn1c2c(c(SCC(=O)Nc3ccccc3C(F)(F)F)nc1=O)CCCC2 — lower, -18.4%
- CCN(CC)CCCn1c2c(c(SCC(=O)N3CCCc4ccccc43)nc1=O)CCC2 — lower, -22.9%
- CCN(CC)CCCn1c2c(c(SCC(=O)N3CCc4ccccc43)nc1=O)CCC2 — lower, -78.6%
- COc1ccc(C)cc1S(=O)(=O)Nc1cc(Cl)ccc1Cl — lower, 7.53%
- CCOC(=O)c1cccc(NC(=O)c2cccs2)c1 — lower, -13.1%
- CCCCc1cc(C(=O)Cc2ccccn2)c(O)cc1O — higher, 16.9%
- O=C(NCc1cccnc1)Nc1ccc(Cl)c(Cl)c1 — lower, -0.174%
- COc1ccc(CN2CC(=O)N3[C@H]4c5ccccc5OC[C@@H]4[C@H](c4ccccc4)[C@]3(C)C2=O)cc1 — higher, 15.3%
- COc1ccccc1OCCOc1ccc(/C=C2\C(=N)N3N=C(S(C)(=O)=O)SC3=NC2=O)cc1 — higher, 12%
- CN(C)CCn1c2c(c(SCC(=O)Nc3cccc4ccccc34)nc1=O)CCC2 — lower, -13.6%
- CCN(CC)CCn1c2c(c(SCC(=O)Nc3cccc4ccccc34)nc1=O)CCC2 — lower, -62.7%
- CN=C(NC(=O)Nc1c(C)cccc1C)NC(=O)Nc1c(C)cccc1C — lower, 3.97%
